Assay results published in PubChem BioAssay AID1159580 (chemical genetic matrix, 2015).
Several values for one entry are separate records, joined by “and”; a condition that tells them apart may be missing. Identical values can stand only once. In all, about 5,500 compounds went through this assay and about 2,000 (36%) were called active. Inconclusive results (about 18%) are left out. Rule as the data show it: active = normalized growth mostly below about 0.91 (no sharp cut-off); inconclusive = no clear call, values can overlap the other calls; inactive = mostly above about 0.92. The list shows a part of the results.

Test: chemical genetic growth profiling, strain panel (AID 1159580);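 also: tested at 20 µM; growth read once vehicle control cultures reached saturation at 30 °C; 1 = growth at the plate median or of vehicle wells; lower values mean less growth of the strain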
Conditions: S. cerevisiae deletion strains, growth OD
[1] = locus YAL013W, strain DEP1, active compounds read low
[2] = locus YBR229C, strain ROT2, active compounds read low
[3] = locus YDL101C, strain DUN1, active compounds read low
[4] = locus YEL061C, strain CIN8, active compounds read low
[5] = locus YHR030C, strain SLT2, active compounds read low
[6] = locus YLR039C, strain RIC1, active compounds read low
[7] = locus YMR263W, strain SAP30, active compounds read low
[8] = locus YNL128W, strain TEP1, active compounds read low
[9] = locus YPL055C, strain LGE1, active compounds read low
[10] = locus YPL241C, strain CIN2, active compounds read low
[11] = locus YHR079C, strain IRE1, active compounds read low
[12] = locus YJL095W, strain BCK1, active compounds read low
[13] = locus YJR066W, strain TOR1, active compounds read low
[14] = locus YLR113W, strain HOG1, active compounds read low
[15] = locus YNL183C, strain NPR1, active compounds read low
[16] = locus YOR061W, strain CKA2, active compounds read low
[17] = locus YOR231W, strain MKK1, active compounds read low
[18] = locus YPL256C, strain CLN2, active compounds read low

Measured: normalized growth

COc1nc(N)nc(SC)n1
inactive: [1] 0.995 | [2] 1 | locus YCL061C, strain MRC1, active compounds read low 0.988 | [3] 1 | locus YDR150W, strain NUM1, active compounds read low 1 | [4] 0.989 | locus YGR078C, strain PAC10, active compounds read low 1.02 | locus YGR229C, strain SMI1, active compounds read low 0.985 | [5] 1.05 | locus YHR087W, strain rtc3, active compounds read low 0.992 | locus YJR043C, strain POL32, active compounds read low 0.987 | locus YJR075W, strain HOC1, active compounds read low 0.987 | locus YKL190W, strain CNB1, active compounds read low 0.974 | [6] 0.97 | locus YLR058C, strain SHM2 (second series), active compounds read low 0.989 | locus YLR085C, strain ARP6, active compounds read low 0.984 | locus YLR262C, strain YPT6, active compounds read low 0.974 | locus YML094W, strain GIM5, active compounds read low 1.12 | locus YMR219W, strain ESC1, active compounds read low 0.993 | [7] 0.984 | [8] 0.979 | locus YNL153C, strain GIM3, active compounds read low 1 | locus YNL298W, strain CLA4 (second series), active compounds read low 0.98 | locus YNL322C, strain KRE1, active compounds read low 1 | locus YNR030W, strain Alg12, active compounds read low 1.02 | locus YOL006C, strain TOP1, active compounds read low 0.978 | [9] 1.01 | [10] 1.14 | locus YPR135W, strain CTF4, active compounds read low 1.03

COc1cc(C(=O)Oc2c(Cl)cc(Cl)cc2C=Nc2cccc([N+](=O)[O-])c2)cc(OC)c1OC
inactive: locus YAR019C, strain CDC15, active compounds read low 0.959 | locus YBL105C, strain PKC1, active compounds read low 0.971 | locus YBR135W, strain CKS1, active compounds read low 0.973 | locus YBR136W, strain MEC1, active compounds read low 0.977 | locus YBR160W, strain CDC28, active compounds read low 0.98 | locus YDL017W, strain CDC7, active compounds read low 0.982 | locus YDL028C, strain MPS1, active compounds read low 0.962 | [3] 0.985 | locus YDL108W, strain KIN28, active compounds read low 0.971 | locus YDL132W, strain cdc53, active compounds read low 0.962 | locus YDR052C, strain DBF4, active compounds read low 0.987 | locus YDR054C, strain cdc34, active compounds read low 0.956 | locus YDR226W, strain ADK1, active compounds read low 0.964 | locus YFL009W, strain cdc4, active compounds read low 0.958 | locus YFL029C, strain CAK1, active compounds read low 0.98 | locus YFR003C, strain YPI1, active compounds read low 0.976 | locus YFR028C, strain CDC14, active compounds read low 0.965 | locus YIL147C, strain SLN1, active compounds read low 0.973 | locus YJL128C, strain PBS2, active compounds read low 0.921 | locus YJR016C, strain ILV3, active compounds read low 0.988 | locus YJR066W, strain TOR1 (second series), active compounds read low 0.801 | locus YKL193C, strain SDS22, active compounds read low 0.979 | locus YKL203C, strain TOR2, active compounds read low 0.738 | locus YMR001C, strain CDC5, active compounds read low 0.981 | locus YMR277W, strain FCP1, active compounds read low 0.972 | locus YNL006W, strain LST8, active compounds read low 0.995 | locus YNL161W, strain CBK1, active compounds read low 0.982 | locus YNL207W, strain RIO2, active compounds read low 0.966 | locus YNL222W, strain SSU72, active compounds read low 0.98 | locus YOL078W, strain AVO1, active compounds read low 0.978 | locus YOR329C, strain SCD5, active compounds read low 0.985 | locus YPL209C, strain IPL1, active compounds read low 0.978 | locus YPR025C, strain CCL1, active compounds read low 0.973 | locus YPR106W, strain ISR1, active compounds read low 0.959 | locus YPR111W, strain DBF20, active compounds read low 0.928 | strain NNK1, active compounds read low 0.963 | strain TSCII, active compounds read low 0.982
active: locus YDL214C, strain PRR2, active compounds read low 0.607 | locus YDR477W, strain SNF1, active compounds read low 0.626 | locus YER123W, strain YCK3, active compounds read low 0.415 | locus YER133W, strain GLC7, active compounds read low 0.59 | locus YFR019W, strain FAB1, active compounds read low 0.706 | locus YGR040W, strain KSS1, active compounds read low 0.648 | locus YGR052W, strain FMP48, active compounds read low 0.561 | locus YGR092W, strain DBF2, active compounds read low 0.336 | [5] 0.387 | [11] 0.438 | locus YHR082C, strain KSP1, active compounds read low 0.569 | locus YHR205W, strain SCH9, active compounds read low 0.473 | [12] 0.473 | locus YJL157C, strain FAR1, active compounds read low 0.629 | [13] 0.427 | locus YKL048C, strain ELM1, active compounds read low 0.776 | locus YKL067W, strain YNK1, active compounds read low 0.613 | locus YKL101W, strain HSL1, active compounds read low 0.678 | [14] 0.577 | locus YLR133W, strain CKI1, active compounds read low 0.621 | locus YLR403W, strain SFP1, active compounds read low 0.51 | locus YML070W, strain DAK1, active compounds read low 0.642 | locus YMR205C, strain PFK2 (second series), active compounds read low 0.646 | locus YNL020C, strain ARK1, active compounds read low 0.597 | [15] 0.54 | locus YNL307C, strain MCK1 (second series), active compounds read low 0.566 | locus YOL136C, strain PFK27, active compounds read low 0.597 | [16] 0.576 | locus YOR119C, strain RIO1, active compounds read low 0.642 | [17] 0.494 | locus YPL031C, strain PHO85, active compounds read low 0.6 | locus YPL153C, strain RAD53, active compounds read low 0.619 | locus YPL204W, strain HRR25, active compounds read low 0.58 | [18] 0.481

CC(=O)Oc1cc(C)c2c(c1C(OC(C)=O)OC(C)=O)Oc1c(c(C)c(OC(C)=O)c3c1C(OC(C)=O)OC3=O)OC2=O (stereo not given)
inactive: [1] 0.98 | locus YBR021W, strain FUR4, active compounds read low 1.01 | [2] 0.989 | locus YCL029C, strain bik1, active compounds read low 0.98 | locus YDL035C, strain GPR1, active compounds read low 1.03 | locus YDL074C, strain BRE1, active compounds read low 0.998 | [3] 0.983 | locus YDL134C, strain PPH21, active compounds read low 0.983 | locus YDL185W, strain tfp1, active compounds read low 0.965 | locus YDL192W, strain arf1, active compounds read low 1.01 | locus YDR101C, strain arx1, active compounds read low 1.03 | locus YDR162C, strain NBP2, active compounds read low 0.998 | locus YDR318W, strain mcm21, active compounds read low 0.98 | locus YDR388W, active compounds read low 0.982 | locus YDR502C, strain sam2, active compounds read low 0.968 | [4] 0.985 | locus YER110C, active compounds read low 0.97 | locus YER155C, strain BEM2, active compounds read low 1.01 | locus YER167W, strain BCK2, active compounds read low 0.995 | locus YGL078C, strain dbp3, active compounds read low 0.973 | locus YGL086W, strain mad1, active compounds read low 0.995 | locus YGL248W, strain PDE1, active compounds read low 0.967 | locus YGR135W, strain pre9, active compounds read low 0.952 | locus YGR252W, strain gcn5, active compounds read low 1.06 | [5] 0.952 | locus YHR079C, strain IRE1 (second series), active compounds read low 0.983 | [11] 0.93 | locus YHR094C, strain hxt1, active compounds read low 0.978 | locus YHR129C, strain ARP1, active compounds read low 0.983 | locus YHR200W, strain rpn10, active compounds read low 0.988 | locus YIL066C, strain RNR3, active compounds read low 0.983 | locus YIL073C, strain SPO22, active compounds read low 1.02 | locus YIL125W, strain kgd1, active compounds read low 0.978 | locus YIR030C, strain dcg1, active compounds read low 0.964 | [12] 0.988 and 0.963 | locus YJL134W, strain LCB3, active compounds read low 0.985 | locus YJL168C, strain set2, active compounds read low 0.991 | locus YJL187C, strain SWE1 (second series), active compounds read low 0.961 | [13] 0.889 | locus YKL009W, strain mrt4, active compounds read low 1 | locus YKL068W, active compounds read low 0.969 | locus YKL085W, strain MDH1 (second series), active compounds read low 0.97 | locus YKL085W, strain MDH1, active compounds read low 0.97 | locus YKR001C, strain vps1, active compounds read low 1 | [6] 0.943 | locus YLR058C, strain SHM2, active compounds read low 0.993 | locus YLR102C, strain apc9, active compounds read low 0.974 | locus YLR268W, strain sec22, active compounds read low 1.01 | locus YLR342W, strain FKS1 (second series), active compounds read low 1.06 | locus YLR371W, strain rom2, active compounds read low 0.998 | locus YLR418C, strain cdc73, active compounds read low 0.989 | locus YML016C, strain PPZ1, active compounds read low 0.971 | locus YML032C, strain rad52, active compounds read low 0.997 | locus YML124C, strain tub3, active compounds read low 0.968 | locus YMR078C, strain ctf18, active compounds read low 0.978 | locus YMR223W, strain ubp8, active compounds read low 0.989 | [7] 0.982 | locus YMR307W, strain GAS1, active compounds read low 1.02 | locus YNL067W, strain RPL9B, active compounds read low 0.983 | [8] 0.99 | [15] 0.911 | locus YNL233W, strain BNI4, active compounds read low 0.973 | locus YNL250W, strain rad50, active compounds read low 0.921 | locus YNL271C, strain bni1, active compounds read low 0.968 | locus YNL298W, strain CLA4, active compounds read low 0.967 | locus YNL307C, strain MCK1, active compounds read low 0.974 | locus YNR052C, strain pop2, active compounds read low 0.961 | locus YOL012C, strain htz1 0.831 | locus YOL147C, strain pex11, active compounds read low 0.99 | [16] 0.982 | locus YOR069W, strain VPS5, active compounds read low 0.974 | locus YOR136W, strain idh2, active compounds read low 1 | locus YOR144C, strain elg1, active compounds read low 0.978 | locus YOR184W, strain ser1, active compounds read low 1.05 | [17] 0.942 | locus YOR316C, strain cot1, active compounds read low 0.978 | [9] 1.05 | [10] 0.989 | [18] 0.892 | locus YPR119W, strain clb2, active compounds read low 0.981 | locus YPR141C, strain kar3, active compounds read low 0.956 | locus YPR163C, strain tif3, active compounds read low 0.974 | locus YPR167C, strain met16, active compounds read low 0.979 | strain wtn01, active compounds read low 1.04
active: [14] 0.832
